# Measurements from PubChem BioAssay (EPA / NIEHS).
# Results filed as inconclusive are left out. Calls of active or inactive are those of the source. Rule for the calls, unless noted: active = hit-call score of the fitted dose curve at least 0.9, where 1 is the maximum; inactive = score below 0.9.
# Assays:
# [1] = BSK_3C_uPAR: BioMAP Diversity Plus: 3C Assay for Urokinase-type plasminogen activator receptor (uPAR) Biomarker Activity (AID 2282998); conditions: BioMAP 3C HUVEC, uPAR biomarker ELISA; actives raise or lower the signal
# Outline: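 Values derive from bidirectional curve fitting relative to DMSO, which served as baseline of activity. uPAR was measured by ELISA in human umbilical vein endothelial primary cultures 24 h after compound addition.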
# [2] = BSK_3C_VCAM1: BioMAP Diversity Plus: 3C Assay for Vascular cell adhesion molecule 1 (VCAM1) Biomarker Activity (AID 2282999); conditions: BioMAP 3C HUVEC, VCAM1 ELISA, cytokine-stimulated; actives raise or lower the signal
# Outline: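 Endothelial cells from human umbilical vein are treated with test chemical. At 24 h, VCAM-1 is measured by ELISA, and responses in either direction are fitted relative to DMSO.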
# [3] = BSK_4H_Eotaxin3: BioMAP Diversity Plus: 4H Assay for Eotaxin 3 Biomarker Activity (AID 2283000); conditions: primary human endothelial cells (HUVEC); actives raise or lower the signal;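 note: CCL26 protein level quantified by ELISA in parallel with SRB cytotoxicity check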
# Outline: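 HUVEC, 24 h post-dose, ELISA for Eotaxin-3/CCL26. Gain or loss of signal fitted bidirectionally vs DMSO baseline.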
# [4] = read-out: Intercellular Adhesion Molecule 1 (ICAM1), ICAM1 (gene 3383); assay: BSK_3C_ICAM1: BioMAP Diversity Plus: 3C Assay for Intercellular Adhesion Molecule 1 (ICAM1) Biomarker Activity (AID 2283003); conditions: primary human endothelial cells (HUVEC); actives raise or lower the signal
# Outline: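 Primary human umbilical vein endothelial cells in the BioMAP 3C system were exposed to chemicals for 24 h, then ICAM-1 was quantified by ELISA. Activity was fitted bidirectionally against the DMSO negative control baseline.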
# [5] = target: human Retinoic Acid Receptor beta (RARb), RARB (gene 5915) (UniProt P10826); assay: ATG_RARb_TRANS: Attagene TRANS-FACTORIAL HepG2 Assay for human Retinoic Acid Receptor beta (AID 2283004; active = hit-call score of the fitted dose curve at least 0.9, where 1 is the maximum)
# Sequence of human Retinoic Acid Receptor beta (RARb), RARB (gene 5915) (P10826 whole entry, looked up, the tested form may be a part): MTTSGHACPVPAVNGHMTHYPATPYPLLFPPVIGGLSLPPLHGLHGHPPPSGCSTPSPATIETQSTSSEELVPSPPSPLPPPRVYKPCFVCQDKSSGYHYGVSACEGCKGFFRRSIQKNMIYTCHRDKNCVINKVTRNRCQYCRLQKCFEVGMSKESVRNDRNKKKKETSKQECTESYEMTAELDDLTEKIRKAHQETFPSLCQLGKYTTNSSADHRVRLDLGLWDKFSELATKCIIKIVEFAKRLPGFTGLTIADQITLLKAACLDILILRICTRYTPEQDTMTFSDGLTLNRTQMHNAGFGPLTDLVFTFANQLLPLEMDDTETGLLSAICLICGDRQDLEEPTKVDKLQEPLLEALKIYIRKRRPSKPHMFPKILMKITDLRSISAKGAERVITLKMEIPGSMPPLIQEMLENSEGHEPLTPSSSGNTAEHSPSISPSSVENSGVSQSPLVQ
# Outline: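 HepG2 cells transiently transfected with multiplexed GAL4-UAS reporter units expressing chimeric NR–Gal4 fusions; 24 h compound exposure. Reporter mRNA quantified by RT-PCR, 6-FAM labelling, HpaI digestion and capillary electrophoresis; gain-of-signal fitted against DMSO baseline.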
# [6] = BSK_3C_Proliferation: Cell Proliferation Assessment in the BioMAP Diversity Plus: 3C Assay (AID 2283006); conditions: primary human endothelial cells (HUVEC);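 for AC50: potency may reflect either rise or fall in cell number versus DMSO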
# Outline: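 Human umbilical vein endothelial cells were grown sub-confluent and exposed to chemical for 48 h, then fixed with 10% TCA and stained with 0.1% sulforhodamine B; absorbance at 560 nm gave relative cell number, fitted bidirectionally against DMSO baseline.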
# [7] = target: Peroxisome proliferator-activated receptor gamma (Homo sapiens) (UniProt P37231); assay: ATG_PPARg_TRANS: Attagene TRANS-FACTORIAL HepG2 Assay for human Peroxisome Proliferator-activated Receptor-gamma (PPARg) (AID 2283007; active = hit-call score of the fitted dose curve at least 0.9, where 1 is the maximum)
# Sequence of Peroxisome proliferator-activated receptor gamma (Homo sapiens) (P37231 whole entry, looked up, the tested form may be a part): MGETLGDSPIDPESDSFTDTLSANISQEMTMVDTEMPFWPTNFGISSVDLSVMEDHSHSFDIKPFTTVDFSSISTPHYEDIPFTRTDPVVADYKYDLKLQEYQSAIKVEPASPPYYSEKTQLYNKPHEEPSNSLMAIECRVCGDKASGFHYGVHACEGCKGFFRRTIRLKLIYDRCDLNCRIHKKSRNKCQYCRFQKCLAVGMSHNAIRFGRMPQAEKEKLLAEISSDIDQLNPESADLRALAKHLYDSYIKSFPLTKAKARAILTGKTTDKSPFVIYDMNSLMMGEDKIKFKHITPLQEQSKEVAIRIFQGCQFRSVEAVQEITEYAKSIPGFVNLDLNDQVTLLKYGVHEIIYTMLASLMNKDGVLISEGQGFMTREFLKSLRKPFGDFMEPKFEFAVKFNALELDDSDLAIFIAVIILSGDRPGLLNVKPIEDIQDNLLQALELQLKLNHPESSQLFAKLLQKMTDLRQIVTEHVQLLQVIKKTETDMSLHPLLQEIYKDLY
# Outline: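 HepG2 cells transiently transfected with multiplexed GAL4-UAS reporter units and exogenous chimeric NR-Gal4 proteins; reporter mRNA quantified after 24 h compound exposure by RT-PCR, fluorescent labelling, HpaI digestion and capillary electrophoresis; gain-of-signal fitted versus DMSO baseline.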
# [8] = target: Nuclear receptor subfamily 1 group I member 2 (Homo sapiens) (UniProt O75469); assay: ATG_PXR_TRANS: Attagene TRANS-FACTORIAL HepG2 Assay for human Pregnane X Receptor (PXR) (AID 2283008; active = hit-call score of the fitted dose curve at least 0.9, where 1 is the maximum)
# Sequence of Nuclear receptor subfamily 1 group I member 2 (Homo sapiens) (O75469 whole entry, looked up, the tested form may be a part): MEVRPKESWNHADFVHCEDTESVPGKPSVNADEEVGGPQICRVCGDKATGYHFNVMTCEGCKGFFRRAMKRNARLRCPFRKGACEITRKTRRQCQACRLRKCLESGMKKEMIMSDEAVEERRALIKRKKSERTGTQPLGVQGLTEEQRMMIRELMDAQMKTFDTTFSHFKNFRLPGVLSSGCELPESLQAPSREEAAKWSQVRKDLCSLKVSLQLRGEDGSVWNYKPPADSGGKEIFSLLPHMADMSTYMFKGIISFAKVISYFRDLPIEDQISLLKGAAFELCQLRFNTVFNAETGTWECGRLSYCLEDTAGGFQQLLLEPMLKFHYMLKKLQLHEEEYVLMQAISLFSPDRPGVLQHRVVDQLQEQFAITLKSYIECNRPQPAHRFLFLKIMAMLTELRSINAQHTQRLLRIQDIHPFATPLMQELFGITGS
# Outline: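 HepG2 cells transiently transfected with multiple reporter units, here a PXR-GAL4 chimera driving a GAL4-UAS reporter; 24 h compound exposure. Reporter mRNA measured by RT-PCR, FAM labelling and capillary electrophoresis; gain of signal fitted against DMSO baseline.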
# [9] = target: human Retinoic Acid Receptor gamma (RARg), RARG (gene 5916) (UniProt P13631); assay: ATG_RARg_TRANS: Attagene TRANS-FACTORIAL HepG2 Assay for human Retinoic Acid Receptor gamma (RARg) (AID 2283009; active = hit-call score of the fitted dose curve at least 0.9, where 1 is the maximum)
# Sequence of human Retinoic Acid Receptor gamma (RARg), RARG (gene 5916) (P13631 whole entry, looked up, the tested form may be a part): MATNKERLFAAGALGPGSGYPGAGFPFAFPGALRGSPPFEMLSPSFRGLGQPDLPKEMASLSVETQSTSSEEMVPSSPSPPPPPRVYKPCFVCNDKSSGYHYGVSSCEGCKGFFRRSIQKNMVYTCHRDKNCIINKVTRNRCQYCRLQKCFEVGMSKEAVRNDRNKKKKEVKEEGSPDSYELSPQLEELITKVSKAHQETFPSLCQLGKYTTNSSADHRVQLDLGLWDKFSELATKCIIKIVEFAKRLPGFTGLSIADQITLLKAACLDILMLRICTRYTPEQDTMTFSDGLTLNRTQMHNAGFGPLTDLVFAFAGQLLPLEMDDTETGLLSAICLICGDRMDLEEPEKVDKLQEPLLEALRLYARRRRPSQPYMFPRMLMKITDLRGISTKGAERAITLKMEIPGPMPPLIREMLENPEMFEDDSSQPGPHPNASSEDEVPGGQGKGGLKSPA
# Outline: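 HepG2 cells transiently transfected with multiplexed reporter units expressing chimeric RARg-GAL4 and GAL4-UAS-driven reporters; 24 h compound exposure. Reporter mRNA quantified by RT-PCR with fluorescent labelling and capillary electrophoresis; gain-of-signal fitted relative to DMSO baseline.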
# [10] = target: human RAR-related Orphan Receptor beta (RORb), RORB (gene 6096) (UniProt Q92753); assay: ATG_RORb_TRANS: Attagene TRANS-FACTORIAL HepG2 Assay for human RAR-related Orphan Receptor beta (RORb) (AID 2283010; active = hit-call score of the fitted dose curve at least 0.9, where 1 is the maximum)
# Sequence of human RAR-related Orphan Receptor beta (RORb), RORB (gene 6096) (Q92753 whole entry, looked up, the tested form may be a part): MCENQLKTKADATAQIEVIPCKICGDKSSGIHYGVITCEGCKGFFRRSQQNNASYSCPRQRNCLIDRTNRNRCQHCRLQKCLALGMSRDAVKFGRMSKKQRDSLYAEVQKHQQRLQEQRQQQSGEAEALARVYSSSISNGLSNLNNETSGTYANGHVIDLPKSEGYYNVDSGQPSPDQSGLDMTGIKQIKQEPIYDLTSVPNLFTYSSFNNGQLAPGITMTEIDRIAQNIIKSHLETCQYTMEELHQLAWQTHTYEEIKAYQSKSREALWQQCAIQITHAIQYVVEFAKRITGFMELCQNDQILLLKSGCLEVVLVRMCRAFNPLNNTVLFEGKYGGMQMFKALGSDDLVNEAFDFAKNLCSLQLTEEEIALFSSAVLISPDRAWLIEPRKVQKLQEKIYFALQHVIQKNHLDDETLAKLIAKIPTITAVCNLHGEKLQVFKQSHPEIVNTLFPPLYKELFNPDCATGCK
# Outline: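 HepG2 cells were transiently transfected with multiplexed GAL4-UAS reporter units expressing chimeric nuclear receptor–GAL4 proteins, then dosed for 24 h. Reporter mRNA was quantified by RT-PCR with fluorescent labelling and capillary electrophoresis; gain of signal was fitted relative to DMSO.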
# [11] = target: human RAR-related Orphan Receptor gamma (RORg), RORC (gene 6097) (UniProt P51449); assay: ATG_RORg_TRANS: Attagene TRANS-FACTORIAL HepG2 Assay for human RAR-related Orphan Receptor gamma (RORg) (AID 2283011; active = hit-call score of the fitted dose curve at least 0.9, where 1 is the maximum)
# Sequence of human RAR-related Orphan Receptor gamma (RORg), RORC (gene 6097) (P51449 whole entry, looked up, the tested form may be a part): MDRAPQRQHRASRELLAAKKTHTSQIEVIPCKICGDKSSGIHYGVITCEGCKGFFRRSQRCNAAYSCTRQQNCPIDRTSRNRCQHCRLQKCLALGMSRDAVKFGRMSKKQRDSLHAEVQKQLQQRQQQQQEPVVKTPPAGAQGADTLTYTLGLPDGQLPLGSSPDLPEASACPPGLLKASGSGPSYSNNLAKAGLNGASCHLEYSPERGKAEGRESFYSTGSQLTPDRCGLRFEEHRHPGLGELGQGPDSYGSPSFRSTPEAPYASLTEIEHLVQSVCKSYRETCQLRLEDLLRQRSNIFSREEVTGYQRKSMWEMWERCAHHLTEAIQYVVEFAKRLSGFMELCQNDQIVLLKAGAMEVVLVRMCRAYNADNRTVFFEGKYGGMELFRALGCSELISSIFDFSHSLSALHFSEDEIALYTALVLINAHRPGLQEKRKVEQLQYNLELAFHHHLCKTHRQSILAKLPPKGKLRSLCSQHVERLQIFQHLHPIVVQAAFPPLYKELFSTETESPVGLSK
# Outline: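 Readout: reporter transcript induction (RT-PCR, fluorescent primer extension, capillary electrophoresis) after 24 h compound exposure of transiently transfected HepG2 cells carrying a RORg-Gal4 chimera and GAL4-UAS reporters; DMSO served as baseline, with increasing signal fitted.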
# [12] = target: Retinoic acid receptor RXR-alpha (Homo sapiens) (UniProt P19793); assay: ATG_RXRa_TRANS: Attagene TRANS-FACTORIAL HepG2 Assay for human Retinoid X Receptor alpha (RXRa) (AID 2283012; active = hit-call score of the fitted dose curve at least 0.9, where 1 is the maximum)
# Sequence of Retinoic acid receptor RXR-alpha (Homo sapiens) (P19793 whole entry, looked up, the tested form may be a part): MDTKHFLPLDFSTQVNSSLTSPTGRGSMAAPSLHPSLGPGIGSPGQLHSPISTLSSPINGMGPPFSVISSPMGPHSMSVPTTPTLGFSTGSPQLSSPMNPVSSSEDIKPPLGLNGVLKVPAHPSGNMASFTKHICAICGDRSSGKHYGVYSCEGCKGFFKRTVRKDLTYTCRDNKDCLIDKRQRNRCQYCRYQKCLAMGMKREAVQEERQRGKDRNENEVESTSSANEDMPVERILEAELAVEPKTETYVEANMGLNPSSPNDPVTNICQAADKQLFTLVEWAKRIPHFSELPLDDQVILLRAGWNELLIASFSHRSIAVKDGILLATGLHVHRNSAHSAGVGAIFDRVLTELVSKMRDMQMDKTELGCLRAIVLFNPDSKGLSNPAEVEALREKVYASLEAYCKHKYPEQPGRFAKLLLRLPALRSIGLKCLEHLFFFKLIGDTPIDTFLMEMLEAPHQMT
# Outline: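 HepG2 cells transiently transfected with multiplexed GAL4-UAS reporter units and chimeric NR-GAL4 fusions, dosed 24 h. Reporter mRNA measured by RT-PCR, FAM labelling, HpaI digestion and capillary electrophoresis; gain-of-signal fitted relative to DMSO baseline.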
# [13] = target: human Retinoid X Receptor beta (RXRb), RXRB (gene 6257) (UniProt P28702); assay: ATG_RXRb_TRANS: Attagene TRANS-FACTORIAL HepG2 Assay for human Retinoid X Receptor beta (RXRb) (AID 2283013; active = hit-call score of the fitted dose curve at least 0.9, where 1 is the maximum)
# Sequence of human Retinoid X Receptor beta (RXRb), RXRB (gene 6257) (P28702 whole entry, looked up, the tested form may be a part): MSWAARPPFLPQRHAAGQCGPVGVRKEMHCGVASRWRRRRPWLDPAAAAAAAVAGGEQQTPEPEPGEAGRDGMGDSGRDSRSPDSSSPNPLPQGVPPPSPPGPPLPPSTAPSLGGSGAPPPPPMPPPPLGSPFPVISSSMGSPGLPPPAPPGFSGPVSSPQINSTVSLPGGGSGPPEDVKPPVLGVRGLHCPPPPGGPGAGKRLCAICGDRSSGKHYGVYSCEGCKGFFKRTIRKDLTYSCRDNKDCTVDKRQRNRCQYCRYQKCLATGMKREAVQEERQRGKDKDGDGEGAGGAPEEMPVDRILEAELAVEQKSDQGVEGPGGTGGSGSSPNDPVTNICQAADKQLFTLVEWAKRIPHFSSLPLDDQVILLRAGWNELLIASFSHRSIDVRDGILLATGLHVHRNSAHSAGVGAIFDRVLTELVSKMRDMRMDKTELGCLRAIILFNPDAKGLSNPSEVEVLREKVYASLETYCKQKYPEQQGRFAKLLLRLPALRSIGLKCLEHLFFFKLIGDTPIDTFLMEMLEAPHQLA
# Outline: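 HepG2 cells transiently transfected with multiplexed reporter units driven by GAL4-UAS and exogenous chimeric NR-Gal4 proteins; treated 24 h. Reporter mRNA measured by RT-PCR, 6-FAM labelling and capillary electrophoresis; gain-of-signal fitted versus DMSO baseline.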
# [14] = read-out: E-selectin (Homo sapiens) (UniProt P16581); assay: BSK_3C_Eselectin: BioMAP Diversity Plus: 3C Assay for Eselectin Biomarker Activity (AID 2283015); conditions: primary human endothelial cells (HUVEC); actives raise or lower the signal;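 note: cell surface E-selectin protein quantified by ELISA 24 h after dosing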
# Outline: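 Primary human umbilical vein endothelial cells (3C system) were dosed with chemical and cell-surface E-selectin measured by ELISA 24 h later. Bidirectional curve fitting used DMSO as negative control and baseline.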
# [15] = read-out: Interleukin-1 alpha (IL1a), IL1A (gene 3552); assay: BSK_BE3C_IL1a: BioMAP Diversity Plus: BE3C Assay for Interleukin-1 alpha (IL1a) Biomarker Activity (AID 2283016); conditions: primary human bronchial epithelial cells; actives raise or lower the signal
# Outline: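 Human primary bronchial epithelial cells (BE3C system) were dosed with compound and IL-1a measured by ELISA 24 h later. Activity was fitted bidirectionally against DMSO baseline; cytotoxicity was tracked in parallel cultures by SRB total-protein staining.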
# [16] = read-out: Monocyte Chemoattractant Protein-1 (MCP1), CCL2 (gene 6347); assay: BSK_3C_MCP1: BioMAP Diversity Plus: 3C Assay for Monocyte Chemoattractant Protein-1 (MCP1) Biomarker Activity (AID 2283017); conditions: primary human endothelial cells (HUVEC); actives raise or lower the signal
# Outline: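 Primary human umbilical vein endothelial cells (3C system) were exposed to test chemical for 24 h, after which MCP-1 was quantified by ELISA. Activity was fitted bidirectionally against DMSO as negative control and baseline.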
# [17] = read-out: Monocyte Chemoattractant Protein-1 (MCP1), CCL2 (gene 6347); assay: BSK_4H_MCP1: BioMAP Diversity Plus: 4H Assay for Monocyte Chemoattractant Protein-1 (MCP1) Biomarker Activity (AID 2283018); conditions: primary human endothelial cells (HUVEC); actives raise or lower the signal
# Outline: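 Human umbilical vein endothelial cells (4H system) dosed with chemical; MCP-1 measured by ELISA 24 h after dosing. Bidirectional curve fitting against DMSO negative control as baseline; parallel SRB total-protein staining tracks overt cytotoxicity.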
# [18] = target: human Thyroid Receptor alpha (THRa1), THRA (gene 7067) (UniProt P10827); assay: ATG_THRa1_TRANS: Attagene TRANS-FACTORIAL HepG2 Assay for human Thyroid Receptor alpha (THRa1) (AID 2283014; active = hit-call score of the fitted dose curve at least 0.9, where 1 is the maximum)
# Sequence of human Thyroid Receptor alpha (THRa1), THRA (gene 7067) (P10827 whole entry, looked up, the tested form may be a part): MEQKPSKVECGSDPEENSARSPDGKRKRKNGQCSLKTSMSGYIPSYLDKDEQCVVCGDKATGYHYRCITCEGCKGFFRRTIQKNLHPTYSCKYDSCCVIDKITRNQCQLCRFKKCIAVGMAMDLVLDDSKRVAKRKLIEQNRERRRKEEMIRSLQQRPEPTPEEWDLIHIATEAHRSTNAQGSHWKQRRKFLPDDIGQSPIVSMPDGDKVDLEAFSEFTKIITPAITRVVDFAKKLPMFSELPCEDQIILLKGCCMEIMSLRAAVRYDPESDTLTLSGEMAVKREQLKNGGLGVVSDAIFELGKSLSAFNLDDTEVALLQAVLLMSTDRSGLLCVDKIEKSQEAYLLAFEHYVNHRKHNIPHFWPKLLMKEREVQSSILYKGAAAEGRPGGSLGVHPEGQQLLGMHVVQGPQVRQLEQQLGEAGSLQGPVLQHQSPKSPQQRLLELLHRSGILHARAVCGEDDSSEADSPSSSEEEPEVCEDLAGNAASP
# Outline: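 HepG2 cells transiently transfected with multiplexed GAL4-UAS reporter units for exogenous chimeric THRa1-Gal4; reporter mRNA measured 24 h after dosing by RT-PCR, 6-FAM labelling, HpaI digestion and capillary electrophoresis. Gain-of-signal fitted versus DMSO baseline.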
# Sequence of E-selectin (Homo sapiens) (P16581 whole entry, looked up): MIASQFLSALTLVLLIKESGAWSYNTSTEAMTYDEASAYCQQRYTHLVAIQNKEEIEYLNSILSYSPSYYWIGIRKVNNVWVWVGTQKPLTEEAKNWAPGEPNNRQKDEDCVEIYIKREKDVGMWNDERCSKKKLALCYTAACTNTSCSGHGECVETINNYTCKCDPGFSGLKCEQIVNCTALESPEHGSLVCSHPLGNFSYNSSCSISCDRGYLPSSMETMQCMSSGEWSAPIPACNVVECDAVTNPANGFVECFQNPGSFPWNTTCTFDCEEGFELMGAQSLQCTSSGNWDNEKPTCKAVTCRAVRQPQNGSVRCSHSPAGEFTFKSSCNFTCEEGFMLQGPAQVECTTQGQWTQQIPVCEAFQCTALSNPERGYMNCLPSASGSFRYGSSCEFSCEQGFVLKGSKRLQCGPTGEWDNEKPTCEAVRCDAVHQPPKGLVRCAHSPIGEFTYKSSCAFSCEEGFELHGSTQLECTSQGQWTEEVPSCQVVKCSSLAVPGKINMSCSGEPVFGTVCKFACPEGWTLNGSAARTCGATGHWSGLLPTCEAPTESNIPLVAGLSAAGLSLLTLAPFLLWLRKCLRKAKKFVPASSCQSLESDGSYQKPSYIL
structure (smiles),measurement,setting,value
CSC(=O)c1c(C(F)F)nc(C(F)(F)F)c(C(=O)SC)c1CC(C)C,AC50,[1],32.6 µM (active)
same,outcome,[2],inactive
same,outcome,[3],inactive
same,outcome,[4],inactive
same,outcome,[5],inactive
same,AC50,[6],15.7 µM (active)
same,AC50,[7],10.9 µM (active)
same,AC50,[8],1.66 µM (active)
same,outcome,[9],inactive
same,outcome,[10],inactive
same,outcome,[11],inactive
same,outcome,[12],inactive
same,AC50,[13],15.1 µM (active)
same,outcome,[14],inactive
same,outcome,[15],inactive
same,AC50,[16],31.2 µM (active)
same,AC50,[17],20 µM (active)
CCCCC(O)(Cn1cncn1)c1ccc(Cl)cc1Cl (centres undefined),AC50,[1],36.5 µM (active)
same,outcome,[2],inactive
same,outcome,[3],inactive
same,outcome,[4],inactive
same,AC50,[6],26.2 µM (active)
same,outcome,[7],inactive
same,outcome,[8],inactive
same,outcome,[12],inactive
same,outcome,[14],inactive
same,outcome,[15],inactive
same,outcome,[16],inactive
same,outcome,[17],inactive
O=C(Nc1ccccc1-c1ccc(Cl)cc1)c1cccnc1Cl,outcome,[1],inactive
same,outcome,[2],inactive
same,outcome,[3],inactive
same,outcome,[4],inactive
same,outcome,[6],inactive
same,AC50,[7],10.9 µM (active)
same,outcome,[8],inactive
same,outcome,[10],inactive
same,outcome,[12],inactive
same,outcome,[13],inactive
same,outcome,[18],inactive
same,outcome,[14],inactive
same,outcome,[15],inactive
same,outcome,[16],inactive
same,outcome,[17],inactive
